Molecules are shown by their SMILES. Screen size: about 71,000 compounds; about 180 (0.25%) were called active. The list comes from a sample in which actives are over-represented; it also holds similar structures and randomly drawn compounds. Where a call stands in place of a potency, no number is given. A number with no mark means an inactive call. The call rests on the fitted dose curve; in most records, active means well fitted curve in the direction sought with a large enough effect; inconclusive means small, poorly fitted or top-dose-only effect; inactive means flat fitted curve, though single readings scatter.

This test concerns DNA polymerase III holoenzyme (E. coli). Kind of test: qHTS Assay for Inhibitors of DNA Polymerase III Holoenzyme System. As to conditions: reconstituted DNA polymerase III holoenzyme replication, biochemical; series mostly up to 57.1 µM. The protocol: NIH Molecular Libraries Screening Centers Network [MLSCN]
NIH Chemical Genomics Center [NCGC]
Assay Provider: Charles McHenry, University of Colorado
E. coli DNA polymerase III holoenzyme complex was assayed for DNA production by fluorescent detection of the double-stranded DNA product with PicoGreen dye. The holoenzyme complex was reconstituted from the following purified protein components: DNA Polymerase III, beta subunit processivity factor, SSB single-stranded DNA binding protein, and Primase. Single-stranded, circular M13Gori was used as a substrate with dNTPs and NTPs also supplied to the substrate reagent. Compounds from the NCGC collection were incubated with the holoenzyme mixture for 15 min at room temperature to allow binding to occur, and then the reaction was started by the addition of substrate. After 30 min incubation at room temperature, PicoGreen solution containing EDTA was added to stop the reaction and to visualize the double-stranded DNA produced. Reaction progress was measured in a ViewLux CCD imager in fluorescence intensity mode by using 480 nm excitation and 540 nm emission filter set.
NCGC Assay Protocol Summary:
Buffer. 50 mM Hepes-KOH, pH 7.5, 5 % Glycerol, 0.02% NP40, 30 mM potassium;
glutamate, 1.5 mM Magnesium Acetate, 16 uM TCEP.
Buffer in columns 3 and 4 as negative control (no enzyme).
Substrate solution: 5 uM each dATP, dGTP, dCTP and TTP, 50 uM each GTP, CTP, UTP and 200 uM ATP, 1.4 nM M13gori (final concentrations).
Enzyme: 154 nM SSB, 2 nM Primase, 1 nM Beta, 0.35 nM Pol III (final concentrations).
PicoGreen/EDTA: 10 mM Tris-HCl, 10 mM EDTA, 5 uM PicoGreen (final concentrations).
Control titration: ChemBridge 5805060 (from 10 mM, then 1:2, in duplicate) was pin-transferred to upper half of column 2.
Three uL of holoenzyme mixture were dispensed to 1536-well Greiner black solid bottom plates. Compounds and controls (23 nL) were transferred via Kalypsys PinTool. The plates were incubated for 15 min at room temperature, and then 1 uL of substrate solution was added to start the reaction. After room temperature incubation for 35 minutes, 1 uL of PicoGreen solution was added to each well and the plates were read 480 nm excitation and 540 nm emission using ViewLux (Perkin-Elmer) High-throughput CCD imager and fluorescence protocol settings.
Keywords: NIH Roadmap, MLSCN, MLI, MLSMR, qHTS, NCGC, DNA Polymerase III, DNAPol3, DNAPoly3, DNA replication targets
Background: qHTS replaces the single test concentration by a dilution series.
Consider `CC(=O)Oc1ccccc1C(=O)Nc1ncc([N+](=O)[O-])s1`, for which the activity change, negative = inhibition entry was “inactive”. `COc1cccc(NC(=O)Cn2cnc3sc(C)c(S(=O)(=O)N4CCN(C)CC4)c3c2=O)c1`: the activity change, negative = inhibition result is “inactive”.

As to `Cc1cccc(N2CCN(C(=O)c3cc4c(=O)[nH]c5ccccc5c4n3C)CC2)c1C`, the activity change, negative = inhibition entry was “inactive”. Same read-out and setting: next, `CC(C)NC[C@H](O)c1ccc2ccccc2c1`: “inactive”; `CC1Cc2nc(SCC(=O)Nc3ccccc3F)n(C)c(=O)c2S1` (centres undefined): “inactive”; `CCCCCCN(C(=O)CCCCCN1C(=O)NC(c2ccc(C(F)(F)F)cc2)C(C(=O)OCc2ccccc2)=C1C)C(C(=O)NCCCC)c1ccc(OCC(=O)OC)c(C(=O)OC)c1` (centres undefined): “inactive”. On the same count and under the same terms, next, `COc1ccc2[nH]cc(CCNc3cc(-c4ccccc4CN(C)C)ncn3)c2c1`: “inactive”. Regarding `O=C(O)c1c(Br)c(Br)c(Br)c(Br)c1C1c2ccc(O)cc2Oc2cc(O)ccc21`, the Potency was 0.0251 µM (active). For `COC(=O)c1ccccc1NC(=O)C1CCN(S(=O)(=O)c2cc(OC)ccc2OC)CC1`, the activity change, negative = inhibition result is “inactive”.

On to `C/C=C/C=C/C(=O)O`, for which the activity change, negative = inhibition result is “inactive”. On the same count and under the same terms, the value for `COc1ccc(C[C@H](N)C(=O)N[C@@H]2[C@H](O)[C@H](n3cnc4c(N(C)C)ncnc43)O[C@@H]2CO)cc1` was “inactive”; that for `CCCCNC(=O)CSc1nnc(-c2ccco2)n1C` was “inactive”. On the same count and under the same terms, the value for `Cc1c(C)c2c(c(C)c1O)CC[C@@](C)(CN1CCN(c3cc(N4CCCC4)nc(N4CCCC4)n3)CC1)O2` was “inactive”.

Consider `CC(Cc1ccccc1)C(=O)N(C)Cc1ccccc1` (centres undefined), for which the activity change, negative = inhibition result was “inactive”. On to `COc1cccc(-c2cc3nc4c(c(N5CCC6(CC5)OCCO6)n3n2)CCCC4)c1`, for which the activity change, negative = inhibition entry was “inactive”.

`N#C/C(=C\c1ccc(O)c(O)c1)C(N)=O`: the activity change, negative = inhibition result was “inactive”.

For the molecule `N#CC1=C(N)Oc2cc(O)ccc2C1C1CCCCC1` (centres undefined), the activity change, negative = inhibition result was “inactive”.

Consider `Cn1c(C(=O)NCCc2ccsc2)cc2c(=O)n(C)c3ccccc3c21`, for which the activity change, negative = inhibition entry was “inactive”. Still for that read-out and setting: the value for `COc1ccc(OC)c(NC(=O)CSc2nc(N)c(-c3ccccc3)c(=O)[nH]2)c1` was “inactive”; that for `CC(=O)Oc1cccc(N2C(=O)C3CC=C(Cl)CC3C2=O)c1` (centres undefined) was “inactive”; that for `CC(C)c1cc(CN(C)C)c(O)c(C(C)(C)C)c1` was -6.4% [at 11.4 µM].

Regarding `Cc1[nH]c(N)nc(=S)c1CCCNc1ccccc1`, the activity change, negative = inhibition was -9.5% [at 11.4 µM].

`Cc1cc(C)cc(N(CC(=O)NCC2CCCO2)S(=O)(=O)c2c(C)noc2C)c1` (centres undefined): the activity change, negative = inhibition result was “inactive”. Still for that read-out and setting: the value for `COC(=O)[C@@]1(Cc2ccc(F)cc2)[C@H]2c3cc(C(=O)N4CCCC4)n(Cc4ccc(OC(F)(F)F)cc4)c3C[C@H]2CN1C(=O)c1ccccc1` was “inactive”.

As for `OCCN1CCN(CC/C=C2\c3ccccc3Sc3ccc(C(F)(F)F)cc32)CC1`, the activity change, negative = inhibition entry is “inactive”.

Consider `CC(C)C[C@@H](CC(=O)N[C@@H](CCC(=O)O)CC(=O)O)NC(=O)[C@@H]1CCCC[C@H]1NC(=O)C[C@@H](NC(=O)C[C@H](CO)NC(=O)[C@@H]1CCCC[C@H]1N)C(C)C`, for which the activity change, negative = inhibition entry was “inactive”. Take `N#C/C=C1\Sc2ccccc2C(=O)N1CC(=O)N1CCN(S(=O)(=O)c2ccccc2)CC1`: the activity change, negative = inhibition result was “inactive”.

For `C/C(=C\c1ccco1)C1Nc2cccc3cccc(c23)N1`, the Potency was 3.16 µM (active). Take `COc1ccc(-n2c(=O)c(-c3cn(C)c4ccccc34)nc3cnc(OC)nc32)cc1`: the activity change, negative = inhibition entry was “inactive”. On the same count and under the same terms, the value for `COc1ccccc1CNc1ncncc1-c1cccnc1` was “inactive”; that for `COc1ccc(N2C(=O)c3cccc4cccc(c34)C2=O)nn1` was “inactive”.

For `COC(=O)C1(C)C=CCN1C(=O)c1ccccc1` (centres undefined), the activity change, negative = inhibition entry was “inactive”. On the same count and under the same terms, the value for `O=C(NCCCCO)C(F)(F)C(F)(F)C(F)(F)C(=O)NCCCCO` was “inactive”. Still for that read-out and setting: the value for `COc1ccc(-c2nnc(SCC(=O)NC3CCCCC3)o2)cc1OC` was “inactive”; that for `COc1ccc(C(=O)OCC(=O)c2ccc(C)c(S(=O)(=O)N3CCOCC3)c2)cc1OC` was “inactive”; that for `O=c1cc(-c2ccccc2)[nH]c2nc(Cl)ccc12` was “inactive”. On the same count and under the same terms, next, `COc1cccc(Cn2c(=O)c(-c3cc(F)cc(F)c3)nc3cnc(OC)nc32)c1`: “inactive”; `COc1ccc(N)c(OC)c1`: “inactive”.

Regarding `O=C(Oc1ccc2c(c1)CN(Cc1ccccc1)CO2)c1ccccc1`, the activity change, negative = inhibition was -3% [at 11.4 µM]. For `NS(=O)(=O)c1cc(C(=O)O)c(Cl)c([N+](=O)[O-])c1Cl`, the activity change, negative = inhibition was -10.9% [at 11.4 µM]. The same measure, in the same setting: the value for `O=S(=O)(Nc1nccs1)c1ccc2c(c1)OCCO2` was “inactive”.

In the case of `O=C(O)c1ccc(C(=O)c2ccccc2C(=O)O)cc1C(=O)O`, the Potency is 3.98 µM (active).

`O=S(=O)(/C=C/c1ccccc1)NCCc1ccccn1`: the activity change, negative = inhibition entry is “inactive”. For the molecule `COc1ccc(NC(=O)N2CC3(CCN(C(=O)c4cccn4C)CC3)C2)cc1`, the activity change, negative = inhibition entry is “inactive”.
